The structures appear in SMILES notation. Screen size: about 2,500 compounds; about 1,100 (44%) were called active.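 The calls were made as follows: active = inhibition above 50% at 4 µM in the single-point screen; inactive = inhibition of 50% or less.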 So high a share suggests a set chosen from earlier hits. This is one part of the list.

Broadly, the inhibition is the change of the read-out against control, counted positive when it falls.

The nature of this assay: blockers of TNF-a NF-kB luciferase induction – cell-based, HEK293T NF-kB-Luc, luminescence, selectivity assay for NOD1/NOD2 signaling inhibitor project, primary screen (AID 1852). Conditions: TNF-a induced, 14 h, at 4 µM, hits give high values.
Turning to `O=C(N/N=C/c1cn(-c2ccccc2)nc1-c1cc2ccccc2o1)c1c[nH]c2ccccc12`, the inhibition is -224% (inactive).

Turning to `CC(=O)c1ccc(-n2c(C)c(C(C)=O)c3cc(O)ccc32)cc1`, the inhibition was 50.8% (active).

With `CCOC(=O)c1sc(N2C(=O)C(O)=C(C(=O)c3ccco3)C2c2cccc([N+](=O)[O-])c2)nc1C` (centres undefined), the inhibition is 23.8% (inactive).

Take `Cc1ccc(NS(=O)(=O)c2ccc(C(=O)N3CCN(c4ncccn4)CC3)cc2)cc1`: the inhibition is 61.5% (active).

As to `CCOc1ccc(NS(=O)(=O)c2ccc3[nH]c(=O)[nH]c3c2)cc1`, the inhibition is 88.5% (active).

As for `C(=N\c1ncnc2sccc12)/NOCc1ccccc1`, the inhibition was 28.6% (inactive).

For the molecule `CCN(CC)c1ccc(C(=O)N2CCN(Cc3ccccc3)CC2)cc1`, the inhibition is 46.5% (inactive).

On to `CCc1c(C)nc2ccc(Br)cc2c1SCCC#N`, for which the inhibition was 43.8% (inactive).

As for `O=C(CCl)N(Cc1ccccc1)c1ccccc1`, the inhibition is 89.7% (active).

For the molecule `Cc1cc(C)c(S(=O)(=O)/N=C2\C=C(Nc3ccc(C(=O)O)cc3)C(=O)c3ccccc32)c(C)c1`, the inhibition was 107% (active).

`O=[N+]([O-])c1ccc(N/N=C/c2sc(N3CCOCC3)nc2-c2ccccc2)c(S(=O)(=O)Nc2ccc(Cl)cc2)c1`: the inhibition is 60.9% (active).

As for `COc1ccc(OC)c(CCNC(=O)C(C)n2nc(C)c3c(C)n(-c4ccc(C)cc4)nc3c2=O)c1` (centres undefined), the inhibition was 49.3% (inactive).

With `O=C(c1[nH]ncc1-c1ccc(Cl)cc1)C1CO1` (centres undefined), the inhibition was 12.8% (inactive).

Consider `COc1cccc(C(=O)c2sc(NC(C)C)nc2N)c1`, for which the inhibition is 41.4% (inactive).

For `O=C(O)CCSc1ncnc2sc(-c3ccccc3)cc12`, the inhibition was 43.8% (inactive).

On to `CC(C)c1ccc(S(=O)(=O)/N=C2\C=C(NS(=O)(=O)c3ccccc3)C(=O)c3ccccc32)cc1`, for which the inhibition is 103% (active).

Take `CCOC(=O)C(=Cc1ccc(OCc2ccc([N+](=O)[O-])cc2)c(OC)c1)C(=O)OCC`: the inhibition was 11.6% (inactive).

In the case of `COCCn1c(=S)[nH]c2cc(C(=O)N3CCCC(C)C3)ccc2c1=O` (centres undefined), the inhibition is 94.8% (active).

Turning to `C/C(=N\NC(=O)c1ccc(-c2ccccc2)cc1)C1C(=O)c2ccccc2C1=O`, the inhibition is 93.6% (active).

`CC(CN1CCOCC1)OC(=O)Cc1ccc(Cl)cc1` (centres undefined): the inhibition is 12.4% (inactive).

Consider `O=C(N/N=C/c1cccc2cccnc12)c1ccccc1O`, for which the inhibition was 53.1% (active).

As for `CCCCCCCCn1c2c(c(=N)c3ccccc31)CCC2`, the inhibition is 74.7% (active).

As for `Cc1c(C(=O)N/N=C/c2ccoc2)cccc1[N+](=O)[O-]`, the inhibition was -12.6% (inactive).

Take `Cc1cc(C(=O)Nc2nc(-c3ccccn3)cs2)ccc1[N+](=O)[O-]`: the inhibition is -1% (inactive).

The values above are taken from PubChem BioAssay AID1852 (Sanford-Burnham Center for Chemical Genomics, 2009).
